# Measurements from ChEMBL document CHEMBL3433997, “St. Jude Leishmania screening dataset” (2016).
# Legend:
# Assay type in all cases: functional
# [1] = target: Solute carrier family 2, facilitated glucose transporter member 1 (Homo sapiens) (UniProt P11166); test: ST_JUDE_LEISH: Cytotoxicity at 2uM final concentration against transgenic Leishmania Mexicana promastigotes LmGLUT1 that are glucose transport deficient and complemented with the human glucose transporter GLUT1. Activity is measured by DNA content using SYBR green in vitro
# Sequence of Solute carrier family 2, facilitated glucose transporter member 1 (Homo sapiens) (P11166 whole entry): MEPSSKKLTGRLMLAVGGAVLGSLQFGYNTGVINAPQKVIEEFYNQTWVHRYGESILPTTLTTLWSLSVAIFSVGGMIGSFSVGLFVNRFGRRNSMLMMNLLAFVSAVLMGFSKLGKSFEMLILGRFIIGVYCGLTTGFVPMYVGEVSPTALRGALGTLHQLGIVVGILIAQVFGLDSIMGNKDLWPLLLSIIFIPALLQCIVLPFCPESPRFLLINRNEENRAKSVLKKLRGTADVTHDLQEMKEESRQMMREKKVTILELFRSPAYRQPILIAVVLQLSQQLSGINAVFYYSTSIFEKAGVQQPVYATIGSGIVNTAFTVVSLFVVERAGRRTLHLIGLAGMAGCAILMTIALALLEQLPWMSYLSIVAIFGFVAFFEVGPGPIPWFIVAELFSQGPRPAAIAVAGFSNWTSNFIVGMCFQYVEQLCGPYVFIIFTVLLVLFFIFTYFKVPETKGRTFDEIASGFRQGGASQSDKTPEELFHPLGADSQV
# [2] = target: Hexose transporter 1 (Plasmodium falciparum) (UniProt O97467); test: ST_JUDE_LEISH: Cytotoxicity at 2uM final concentration against transgenic Leishmania Mexicana promastigotes LmPfHT that are glucose transport deficient and complemented with the Plasmodium falciparum hexose transporter. Activity is measured by DNA content using SYBR green in vitro
# [3] = target: Glucose transporter (Leishmania mexicana) (UniProt O61059); test: ST_JUDE_LEISH: Cytotoxicity at 2uM final concentration against transgenic Leishmania Mexicana promastigotes LmGT2 that are glucose transport deficient and complemented with the L. Mexicana glucose transporter 2. Activity is measured by DNA content using SYBR green in vitro
Structure (SMILES),inhibition [1],inhibition [2],inhibition [3]
Cc1cccc(Cn2nc(-c3ccccc3)c(N3CCCCC3)cc2=O)c1,2.58%,3.01%,-2.21%
O=C(Nc1ccc(Cl)c(Cl)c1)N1CCC(CNCc2cccc([N+](=O)[O-])c2)CC1,3.92%,4.18%,5.3%
CC(C)(CNC(=O)C1CCN(CCOCc2ccccc2)CC1)c1nc(-c2ccc(Cl)c(O)c2)c(-c2ccncc2)[nH]1,1.22%,0.65%,2.74%
CCCCCCN1CCCN(Cc2ccc(C(=O)Nc3ccc(C(C)C)cc3)cc2)CC1,5.84%,7.26%,4.28%
CS(=O)(=O)c1ccc(CCNCc2ccc(-c3ccc(CN(C(=O)C4CCCC4)C4CCN(Cc5ccccc5)CC4)cc3)nc2)cc1,0.69%,0.71%,-2.64%
CN(C)Cc1ccc(-c2cc3ncnc(Nc4ccc(OCc5cccc(F)c5)c(Cl)c4)c3s2)[nH]1,3.19%,2.49%,1.76%
CC(C)(C)c1ccc2[nH]c(-c3ccc(/C=C/C(=O)NCc4cccc(C(F)(F)F)c4)cc3)nc2c1,3.32%,5.66%,2.22%
CCCc1cc(OCCCOc2ccccc2)ccc1OCCCON1C(=N)N=C(N)NC1(C)C,20.6%,26.8%,14%
O=C(Nc1ccc(N2CCN(Cc3c[nH]c4cc(F)ccc34)CC2)cc1)c1ccccc1-c1ccc(C(F)(F)F)cc1,7.38%,4.06%,3.31%
CCCC(C)Nc1nc(C)cc(N[C@@H](CC(C)C)C(=O)NCc2cccc(F)c2)n1 (stereo not given in full),4.43%,5.69%,3.7%
CN1CCN(c2ccc(Nc3c(C(N)=O)cnc4cc(-c5ccoc5)ccc34)cc2)CC1,15.1%,24.6%,3.57%
Cc1ccc2c(c1)nc(N)n2C[C@H](O)c1ccccc1,1.01%,1.37%,1.1%
CC(C)(C)Oc1ccc(CC2NC3(C(=O)N(Cc4ccc(C(C)(C)C)cc4)c4ccccc43)C3C(=O)N(c4ccc(Br)cc4)C(=O)C23)cc1 (stereo not given),-1.37%,3%,0.37%
O=C(Nc1ccc(Br)cc1)Nc1ccc(Cn2ncc(N3CCCNCC3)c(Cl)c2=O)cc1,-2.08%,0.01%,2.81%
COc1ccc2c(=NN=Cc3cccc(Cl)c3)cc(C)[nH]c2c1,2.13%,0.71%,-0.53%
CCCCC(CCCC)CN1C(=O)C(c2ccccc2)(c2ccccc2)N=C1N,1.9%,1.66%,0.77%
COc1cccc(NC(=O)Nc2ccc(C)c(-c3ccc(C(=O)Nc4ccncc4)cc3)c2)c1,-1.55%,-1.72%,-0.17%
O=C(CCCCCNC(=O)c1ccc(O)c(-c2ccc(Cl)c(Cl)c2)c1)NCc1cccc(C(F)(F)F)c1,-1.4%,-1.74%,-4.05%
Nc1nc(N)c2cc(NC(=O)c3ccc(Cl)c(Cl)c3)ccc2n1,5.31%,2.01%,4.8%
CC(CCc1ccccc1)NCC(O)c1ccc2c3c(cccc13)C(=O)N2C (stereo not given),1.56%,0.34%,-0.76%
CCNc1cc(C)nc(Nc2ccc(NS(=O)(=O)c3cc(OC)ccc3OC)cc2)n1,16.8%,12.1%,5.24%
CC(=O)Nc1ncc(C(=O)Nc2cccc(-c3cccc(-c4nc5cc(C(F)(F)F)ccc5[nH]4)c3)c2)s1,-1.12%,0.35%,0.3%
COc1ccc2c(c1)S(=O)(=O)N=C(N1CCCC1c1ccc(Cl)c(Cl)c1)N2C (stereo not given),-1.4%,-0.89%,-1.05%
Cc1cc(C(=O)NC2CCN(CC3(c4ccccc4)CCCCC3)CC2)on1,1.62%,0.59%,-0.45%

Structure (SMILES),inhibition [1],inhibition [2],inhibition [3]
COc1ccc2cc(-c3nc(-c4c(Cl)cccc4Cl)[nH]c3-c3ccnc(NCCC4CCCN4C)c3)ccc2c1 (stereo not given),29.7%,12.8%,8.98%
CCCC(C(=O)OCCN(CC)CC)(c1ccc(Cl)cc1)c1ccc(Cl)cc1,4.77%,5.49%,7.04%
O=[N+]([O-])c1cccc(CNCC2CCN(Cc3ccc(Cl)c(Cl)c3)CC2)c1,18.2%,9.74%,12.9%
Brc1ccccc1CNc1ccnc(NCCn2ccnc2)n1,-0.91%,0.05%,0.03%
O=C(Nc1ccc2c(c1)OCO2)NC1CCN(c2ccnc(NCc3ccc(F)cc3)n2)CC1,2.05%,2.3%,0.61%
O=C(CCCCCNC(=O)c1ccc(O)c(-c2cccc(C(F)(F)F)c2)c1)NCCN1CCCCC1,5.39%,4.36%,0.5%
COc1ccc(C=CC(=O)Nc2ccc(N3CCCC3)cc2)cc1,1.15%,-1.95%,-1%
COC(=O)C(Cc1ccccc1)C(CSCc1ccc(OC)cc1)C(=O)N[C@@H](C(=O)OC(C)(C)C)c1ccc(C(C)(C)C)cc1 (stereo not given in full),4.24%,4.41%,5.18%
O=C(NC(=S)Nc1cc(C(F)(F)F)cc(C(F)(F)F)c1)c1ccc(Cl)cc1,0.72%,-0.34%,-0.06%
CC(C)(C)OC(=O)NCCc1cccc(-c2c[nH]c3ncc(-c4cccc(NS(C)(=O)=O)c4)cc23)c1,-0.22%,-2.71%,7.65%
O=C(NCCCN1CCOCC1)c1cccc(Nc2nccc(Nc3ccc(Oc4ccccc4)cc3)n2)c1,2.39%,-0.18%,-0.86%
O=C(Nc1ccc2c(c1)CN(Cc1ccc(N3CCCC3)o1)CCC2)c1ccoc1,19.8%,12.8%,2.73%
CCn1ccc2c(N3CCCS3(=O)=O)cc(C(=O)N[C@@H](Cc3ccccc3)[C@H](O)CNC(C)(C)CCCC(C)C)cc21,7.39%,7.48%,2.41%
NCCCNc1nc(Nc2cccc(C(N)=O)c2)c2c(=O)[nH]ccc2n1,-0.41%,1.23%,0.77%
CC1(C)Cc2c([nH]c3ccccc23)C(CCCCCCCCC2=NC(C)(C)Cc3c2[nH]c2ccccc32)=N1,8.46%,6.32%,0.21%
CC(Cc1ccc(NC(=O)c2ccc(CNCc3ccccc3)cc2)cc1)N(CCc1cccc(Cl)c1)C(=O)OC(C)(C)C (stereo not given),6.08%,4.74%,3.04%
CN(CCc1ccccc1)c1ncc(-c2cccc(CNCCC3CCCN3C)c2)cn1 (stereo not given),111%,67%,109%
Cc1ccc(NC(=O)c2cccc(CN3CCCN(Cc4cccc(O)c4)CC3)c2)cc1C,4.69%,3.38%,4.38%
CS(=O)(=O)c1ccccc1CNC(=O)c1ccc(-c2cccc(-c3nc4cc(C(F)(F)F)ccc4[nH]3)c2)cc1,2.96%,2.74%,2.22%
CCNC(=O)Nc1ccc(N(C)c2ccnc(NC3CC3)n2)cc1,5.12%,3.87%,5.35%
Cc1cc(-c2ccnc(Nc3cccc(C#N)c3)n2)cc(C)c1O,13.8%,16%,7.83%
COc1cccc2c1CCN(CCN1CCC(NC(=O)c3ccc(-c4cccc(Cl)c4Cl)cc3)CC1)C2,6.67%,6.1%,5.27%
O=C(Nc1ccc(Cl)c(C(F)(F)F)c1)N[C@H]1CCN(CCCCCNC(=O)C2CC2c2ccc(Cl)c(Cl)c2)C1 (stereo not given in full),-1.57%,1.02%,-0.67%
Cc1cccc2nc(-c3ccc(-c4cccc(C(=O)NCCN5CCCC5)c4)s3)[nH]c12,10.1%,10.7%,9.13%

Structure (SMILES),inhibition [1],inhibition [2],inhibition [3]
CCOC(=O)N1CCN(CCCNc2c3ccc(Cl)cc3nc3ccc(OC)cc23)CC1,4.11%,3.33%,1.42%
CSc1nc2nc(C)c(Cc3cccc(F)c3)c(C)n2n1,-1.07%,-0.45%,0.34%
Cc1c(S(=O)(=O)Nc2ccc3nccc(N4CC(C)NC(C)C4)c3c2)sc2ccc(Cl)cc12 (stereo not given),5.22%,6.03%,3.81%
COc1ccc2nccc([C@@H](O)CN3CCC(NCC4COc5ccccc5O4)CC3)c2c1 (stereo not given in full),7.53%,8.69%,1.37%
FC(F)(F)CNc1nc(Nc2ccc3ncccc3c2)nc2[nH]ccc12,21.8%,17.9%,8.14%
O=C(Nc1ccc(F)cc1)NC1CCN(c2ccnc3ccccc23)C1 (stereo not given),3.76%,3.71%,3.79%
CCC(C)(C)C1CCc2[nH]c3ccccc3c(=O)c2C1 (stereo not given),9.6%,26.9%,6.59%
COc1cc2nc(N3CCC(CNC(=O)c4cccc5cccnc45)CC3)nc(N)c2cc1OC,5.61%,4.14%,3.91%
O=C(/C=C/c1ccc(Cl)c(Cl)c1)NCC1CCN(Cc2ccc(O)cc2)CC1,69.6%,57.8%,46.2%
CC(C(=O)NC1CCN(c2ccnc(Nc3ccc(F)cc3)n2)C1)c1ccc(Cl)cc1 (stereo not given),1.1%,0.7%,2.7%
O=C(CCNc1ccnc(NCCc2ccc(F)cc2)n1)Nc1ccccc1,3.86%,4.56%,3.24%
O=C(Cc1ccc([N+](=O)[O-])cc1)N1CCc2cc3nccc(N4CCN5CCC[C@@H]5C4)c3cc21,1.21%,0.39%,2.97%
c1ccc(-c2[nH]c3ccccc3c2CN2CCC(N3CCCCC3)CC2)nc1,-2.72%,-0.46%,-1.64%
CN(C)CCN(C)Cc1nc(-c2ccc3c(Nc4ccc(Oc5ccccc5)cc4)ccnc3c2)cs1,2.99%,3.38%,2.65%
COc1cc(NC2=C(c3ccccc3)C(=O)c3ccccc32)ccn1,4.66%,2.03%,1.41%
Cc1ccc(Oc2ncccc2C(=O)Nc2cccc3cccnc23)c(C)c1,-2.47%,-0.84%,-1.45%
COc1ccc(C(=O)NCC(C)(C)c2nc(-c3ccc(Cl)c(O)c3)c(-c3ccncc3)[nH]2)cc1OCCN(C(C)C)C(C)C,-1.11%,-0.86%,-1.98%
CCn1cc(C=C2Oc3c(ccc(O)c3CN3CCCCC3)C2=O)c2ccccc21,5.49%,4.09%,3.27%
CS(=O)(=O)NCCCNCc1cccc(-c2cccc(-c3nc4cc(C(F)(F)F)ccc4[nH]3)c2)c1,-0.01%,-4.31%,-1.5%
O=C(NCC1CCC1)c1cnc(Nc2cccc(Cl)c2)nc1N1CCC1,14.5%,12.8%,12.4%
CN(Cc1ccccc1)C1CCN(c2cc(NC(=O)c3cccc(F)c3)ccn2)CC1,6.87%,8.73%,6.54%
Cc1cccc2nc(-c3cccc(-c4cccc(NC(=O)NC5CC5c5ccccc5)c4)c3)[nH]c12 (stereo not given),1.8%,2.2%,5.21%
